Measurements taken from PubChem BioAssay (NCI).
Several values for one entry are separate records, joined by “and”; a condition that tells them apart may be missing. Equal entries are not always repeated. Compounds without any hit were thinned out: in the full panel of roughly 83,000, 20% have a hit.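 Step 1: grow cells in 96-well plates. Step 2: add test compound at a single concentration. Step 3: incubate 48 h. Step 4: record percent growth.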 Values without a mark were called inactive. Activity calls are given as the source filed them. Rule for the calls: active = growth percent below 10; inactive = the rest.

Legend:
Assay in all cases: NCI-60 one-dose screen, 48 h (100 = growth as untreated, 0 = no growth, -100 = all killed)
Conditions in all cases: 10 µM unless noted
SR leukemia = system: SR leukemia
RPMI-8226 leukemia = system: RPMI-8226 leukemia
OVCAR-8 ovarian = system: OVCAR-8 ovarian
OVCAR-5 ovarian = system: OVCAR-5 ovarian
OVCAR-4 ovarian = system: OVCAR-4 ovarian
SK-OV-3 ovarian = system: SK-OV-3 ovarian
IGROV1 ovarian = system: IGROV1 ovarian
OVCAR-3 ovarian = system: OVCAR-3 ovarian
NCI/ADR-RES ovarian = system: NCI/ADR-RES ovarian
T-47D breast = system: T-47D breast
BT-549 breast = system: BT-549 breast
MDA-MB-435 melanoma = system: MDA-MB-435 melanoma
SW-620 colon = system: SW-620 colon
MCF7 breast = system: MCF7 breast
HCT-116 colon = system: HCT-116 colon
HCC-2998 colon = system: HCC-2998 colon
KM12 colon = system: KM12 colon
HS 578T breast = system: HS 578T breast

| Compound | growth (SR leukemia) | growth (RPMI-8226 leukemia) | growth (OVCAR-8 ovarian) | growth (OVCAR-5 ovarian) | growth (OVCAR-4 ovarian) [%] | growth (SK-OV-3 ovarian) | growth (IGROV1 ovarian) | growth (OVCAR-3 ovarian) | growth (NCI/ADR-RES ovarian) | growth (T-47D breast) | growth (BT-549 breast) | growth (MDA-MB-435 melanoma) | growth (SW-620 colon) | growth (MCF7 breast) | growth (HCT-116 colon) | growth (HCC-2998 colon) | growth (KM12 colon) | growth (HS 578T breast) |
| --- | --- | --- | --- | --- | --- | --- | --- | --- | --- | --- | --- | --- | --- | --- | --- | --- | --- | --- |
| COc1ccc(O)c2c(=O)c3c(OC)cc4c(c3oc12)[C@@H]1C=CO[C@@H]1O4 | -6.56% (active) | 63.5% | 50.6% | 55.2% | 40.8 | 35.6% | 16.3% | 52% | 41.6% | 5.73% (active) | 17.8% | 37.3% | 64.6% | -0.498% (active) | 52.2% | -51.7% (active) | 12.5% |  |
| NNC(=S)N/N=C(\C(=O)Nc1cccc(O)c1)C1C(=O)NC(=S)NC1=O |  |  |  |  |  |  |  |  |  |  |  |  |  | 95.1% [100 µM] and 87.3% [100 µM] |  |  |  |  |
| NC(=O)c1c(Br)c(Br)c(Br)c(Br)c1C(=O)O (tested in a mixture with another compound) | 52.6% and 86.2% | 101% and 97.9% | 97.5% and 96.6% | 94.5% and 97.3% |  | 113% and 102% | 124% and 110% | 111% and 112% | 103% and 100% |  | 104% and 96.8% | 92.5% and 102% | 97.5% and 105% | 79.5% and 88.8% | 97.8% and 105% | 104% and 103% | 103% and 102% | 114% and 115% |
| CCOP(=O)(OCC)C(=O)N(CC)CC | 91.2% | 89.2% | 96.1% | 111% | 96.5 | 104% | 112% | 109% | 102% |  | 95.1% | 97.8% | 99.6% | 95.2% | 104% |  | 98.2% | 101% |
| CN(N)/N=N/c1nc[nH]c1[N+](=O)[O-] |  |  |  |  |  |  |  |  |  |  |  |  |  | 69.6% [100 µM] and 35% [100 µM] |  |  |  |  |
| CCOC(=O)c1c(SC)nc(-c2ccc(Cl)cc2)sc1=N |  |  |  |  |  |  |  |  |  |  |  |  |  | -8.27% [100 µM] (active) and 5.36% [100 µM] (active) |  |  |  |  |
| COC(=O)CCP(CCC(=O)OC)c1ccccc1 | 106% | 113% | 105% |  | 103 | 101% | 110% | 107% | 106% | 112% | 90% | 97.2% |  | 97.6% | 97.6% | 104% | 111% | 114% |
| COc1cc(C=C2C(=O)NC(=O)NC2=O)ccc1O |  |  | 93.7% | 92% | 101 | 107% | 105% | 110% | 97.5% | 101% | 111% | 101% | 108% | 106% | 102% | 96% | 104% | 123% |
| COc1cc2c(cc1OC)-c1c3c(cc4c1[C@@H](C2)N(C)CC4)OCO3 | 17.2% | 23.9% |  | 42.5% | 44.2 | 66.5% |  | 76.1% |  | 57.4% | 55.8% | 51.8% | 35.1% | 22.9% | 16.1% | -3.7% (active) | 41.4% | 80.4% |
| Nc1ccc2c(c1)Cc1cc(N)ccc1-2 | 95% | 68.6% | 99.7% | 107% | 95.5 | 82.3% | 83.2% | 87.6% | 96.2% | 67.3% |  | 91.8% | 98.9% | 59.9% | 97.9% | 96.2% | 82.6% | 84.4% |
| O=C(O)c1cc([N+](=O)[O-])cc([N+](=O)[O-])c1 | 120% | 101% | 89.6% | 104% | 109 | 94.9% | 132% | 102% |  |  | 94.3% | 101% |  | 93.8% | 85.4% | 107% | 103% | 98.1% |
| Cn1cc(-c2csc(-c3cn(CCCCN4CCOCC4)c4ccc(F)cc34)n2)c2cccnc21 | 37% |  | 81.3% | 79.5% | 84.5 | 84% | 65.4% | 90% | 76.8% | 76.9% | 65.3% | 38.1% | 19.7% | 78.4% | 83% | 92.4% | 52.5% | 41.1% |
